Screening data (PubChem BioAssay)
This excerpt belongs to a sample that is enriched for hits.
CHX counter = Cycloheximide Counterscreen for Small Molecule Inhibitors of Shiga Toxin | cell reporter, cycloheximide protein synthesis inhibition counterscreen | max response, % | 300,000 tested, 12% active | AID 2314, 2010; in the data active = max response mostly above about 13%, no sharp cut-off; inactive = mostly below about 14%; also: read at 38.3 µM for the half of the compounds with a filed dose; 0% is about no effect
TbPYK inhibitor = qHTS of Trypanosoma Brucei Inhibitors | pyruvate kinase (Trypanosoma brucei), Q57TT1 | TbPYK enzyme, Kinase-Glo Plus ATP luminescence, 45 min | Potency, µM (doses to about 76.8 µM), inactives show top-dose activity, negative = inhibition, hits mostly inhibitors | 410,000 tested, 0.12% active; also: potency is read from the fitted curve at half-maximal effect; % is scaled to controls: 0 for no effect and ±100 for the full control effect; nearly all actives have a fitted effect of over 50% in size
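Enzyme and substrate buffer are dispensed first and compound is pin-transferred. ADP at 130 uM final then starts the reaction, which runs 45 min at room temperature. Detection reagent is added for 10 min before luminescence is imaged.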
LmPK inhibitor = qHTS Assay for Inhibitors of Leishmania Mexicana Pyruvate Kinase (LmPK); Q27686; purified LmPK, Kinase-Glo ATP luminescence, 1 h; Potency, µM (series often up to 57.5 µM), for inactives: at the top dose activity change, negative = inhibition, most hits filed as inhibitors; 290,000 tested, 0.37% active; also: potency is read from the fitted curve at half-maximal effect; % is scaled to controls: 0 for no effect and ±100 for the full control effect
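Kinase-Glo luminescence read after 1 h RT reaction of 0.1 nM LmPK with 0.5 mM PEP and 0.1 mM ADP. Activity scaled between uninhibited and enzyme-free controls.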
Shiga inhibitor = A qHTS for Small Molecule Inhibitors of Shiga Toxin. inhibition, % at 38.7 µM. AID 2315, 2010. Vero cells, Shiga toxin protein synthesis inhibition reporter. 290,000 tested, 9.2% active; in the data active = inhibition mostly above about 28%, no sharp cut-off; inactive = mostly below about 43%; also: 0% is about no effect
Giardia FBPA inh = qHTS Assay for Inhibitors of Fructose-1,6-bisphosphate Aldolase from Giardia Lamblia; A8B2U2; purified Giardia FBPA; Potency, µM (doses to about 59.6 µM), inactives show at the highest dose activity, negative = inhibition, hits mostly inhibitors; 290,000 tested, 0.71% active; AID 2451, 2010; also: potency is read from the fitted curve at half-maximal effect; % is scaled to controls: 0 for no effect and ±100 for the full control effect; nearly all actives have a fitted effect of over 55% in size
Target sequence (A8B2U2 whole entry, looked up): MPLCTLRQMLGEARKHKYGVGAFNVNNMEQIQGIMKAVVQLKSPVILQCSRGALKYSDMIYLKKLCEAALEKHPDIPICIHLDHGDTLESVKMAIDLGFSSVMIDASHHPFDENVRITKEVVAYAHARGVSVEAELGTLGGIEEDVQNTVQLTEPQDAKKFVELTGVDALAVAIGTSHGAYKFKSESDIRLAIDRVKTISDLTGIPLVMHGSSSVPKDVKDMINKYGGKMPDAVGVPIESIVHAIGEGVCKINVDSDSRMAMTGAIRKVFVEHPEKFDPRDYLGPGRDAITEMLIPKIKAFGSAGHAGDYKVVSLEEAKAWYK
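Giardia FBPA (40 nM reagent) was preincubated 10 min at RT with compound (up to 57.5 uM final), then substrate plus GAPDH/TPI/NAD/arsenate coupling system with diaphorase/resazurin was added; resorufin fluorescence (525/598 nm) was read after 20 min.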
RE007 growth inh = qHTS Assay for Inhibitors of the HIV-1 protein Vpr; S. pombe RE007 Vpr strain, BacTiter-Glo ATP luminescence, 24 h; Potency, µM (top dose mostly 92.2 µM), for the others: top-dose activity change, negative = less growth, actives largely listed as inhibitors; 360,000 tested, 0.21% active; AID 651644, 2012; active = well fitted falling curve with a large enough effect; inconclusive = small, poorly fitted or top-dose-only effect; inactive = no such curve, though single readings can be large or run the other way; also: potency is read from the fitted curve at half-maximal effect; % is scaled to controls: 0 for no effect and ±100 for the full control effect; nearly all actives have a fitted effect of over 50% in size
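Fission yeast strain RE007, carrying one chromosomally integrated HIV-1 vpr copy, was seeded at OD 0.01 in PMG+AL medium with 23 nL pinned compound. After 24 h at 30 °C and 99% humidity, viability was read by BacTiter-Glo luminescence.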
Active calls of the source: *. Unless noted, calls follow the shape of the dose curve; as a rule, active = well fitted curve in the direction sought with a large enough effect; inconclusive = small, poorly fitted or top-dose-only effect, or another doubt; inactive = no such curve, though single readings can be large; an effect the other way counts as inactive or inconclusive.

What do the screens show for `O=C(NCCc1ccccc1)c1cc(Sc2ccc(F)cc2F)nc2ccccc12`?
TbPYK inhibitor: 5%

Results for O=C(Cn1cccc1C(=O)c1ccccc1)NCc1ccc(Cl)cc1 ?
CHX counter: -4; TbPYK inhibitor: 1%; LmPK inhibitor: 4%; Shiga inhibitor: 16; Giardia FBPA inh: 11%; RE007 growth inh: 8%

How did Cc1cc(C)c2c(=O)n(CC(=O)Nc3cccc(Cl)c3C)sc2n1 do in these assays?
CHX counter: 7; TbPYK inhibitor: inconclusive; LmPK inhibitor: inconclusive; Shiga inhibitor: -12; Giardia FBPA inh: -12%; RE007 growth inh: inconclusive

Results for CCC(=O)N(CC)C1=C(O)c2ccccc2C(=O)C1=O ?
CHX counter: 1; TbPYK inhibitor: inconclusive; LmPK inhibitor: 25µM*; Shiga inhibitor: -9; Giardia FBPA inh: 7.9µM*; RE007 growth inh: inconclusive

Results for O=C(NNC(=O)c1ccccc1[N+](=O)[O-])c1cccs1 ?
CHX counter: 14; TbPYK inhibitor: -1%; LmPK inhibitor: 5%; Shiga inhibitor: 13; Giardia FBPA inh: 2%; RE007 growth inh: 8%

Results for O=C1c2ccccc2C2N1CCCN2C(=O)c1sc2ccccc2c1Cl (stereo unspecified) ?
TbPYK inhibitor: -4%; RE007 growth inh: 18%

Results for O=C(NCc1ccc(F)cc1)c1cnn2ccccc12 ?
CHX counter: 30*; TbPYK inhibitor: -3%; LmPK inhibitor: 8%; Shiga inhibitor: 68; Giardia FBPA inh: 0%; RE007 growth inh: 0%

How did Cc1[nH]nc(N=CC2=C(O)CC(C)(C)CC2=O)c1-c1ccccc1 do in these assays?
CHX counter: 1; TbPYK inhibitor: 4%; LmPK inhibitor: 1%; Shiga inhibitor: -5; Giardia FBPA inh: -4%; RE007 growth inh: 3%

How did COc1ccccc1N1CCN(S(=O)(=O)CCNC(=O)COc2ccc(C(C)C)cc2)CC1 do in these assays?
TbPYK inhibitor: 1%

Results for C=C(C)COc1ccc2oc(C)c(C(=O)OCCOC)c2c1 ?
CHX counter: -1; TbPYK inhibitor: 8%; LmPK inhibitor: -1%; Shiga inhibitor: -9; Giardia FBPA inh: 4%; RE007 growth inh: inconclusive

Results for CCc1ccccc1NC(=O)c1cc(C2CC2)on1 ?
CHX counter: 11*; TbPYK inhibitor: -5%; LmPK inhibitor: -6%; Shiga inhibitor: 47; Giardia FBPA inh: 0%; RE007 growth inh: -20%

How did Cc1cccc(OCC(=O)NCc2ccc3c(c2)CCN3C(=O)c2ccccc2)c1 do in these assays?
TbPYK inhibitor: -1%

What do the screens show for `CCCn1c(C)cc(/C=C(\C#N)C(=O)OCC(=O)NC(=O)NCC)c1C`?
CHX counter: 6; TbPYK inhibitor: 3%; LmPK inhibitor: 0%; Shiga inhibitor: 18; Giardia FBPA inh: 5%; RE007 growth inh: -14%

How did CCS(=O)(=O)N1CCC(c2nc(-c3ccc(C)cc3)no2)CC1 do in these assays?
CHX counter: 55*; TbPYK inhibitor: 2%; LmPK inhibitor: -3%; Shiga inhibitor: 74*; Giardia FBPA inh: -4%; RE007 growth inh: 2%

What do the screens show for `Cc1cccc(-n2ncc3c(NCCc4ccc(S(N)(=O)=O)cc4)ncnc32)c1`?
CHX counter: 1; TbPYK inhibitor: 0%; LmPK inhibitor: 5%; Shiga inhibitor: -6; Giardia FBPA inh: -8%; RE007 growth inh: -16%

Results for COc1ccc(NC(=O)c2cc3c(-c4ccc(OC)c(OC)c4)nn(C)c3s2)cc1OC ?
CHX counter: 51*; TbPYK inhibitor: 0%; LmPK inhibitor: 5%; Shiga inhibitor: 100*; Giardia FBPA inh: 12%; RE007 growth inh: -28%

What do the screens show for `COc1ccc(C(=O)NC(=S)NCC2CCCO2)cc1` (stereo unspecified)?
CHX counter: 42*; TbPYK inhibitor: -3%; LmPK inhibitor: -1%; Shiga inhibitor: 54*; Giardia FBPA inh: 0%; RE007 growth inh: -25%

Results for CC1(C)N(O)C(c2ccc(C(=O)O)cc2)=[N+]([O-])C1(C)C ?
Giardia FBPA inh: 40µM*

How did O=C(c1ccccc1Br)N1N=C(c2ccccc2)CC1c1ccccc1F (stereo unspecified) do in these assays?
CHX counter: 12; TbPYK inhibitor: -3%; LmPK inhibitor: 5%; Shiga inhibitor: -9; Giardia FBPA inh: 7%; RE007 growth inh: 2%

How did COc1cc(/C=N/NC(=Nc2ccc(C)cc2)c2nc3ccccc3s2)ccc1O do in these assays?
CHX counter: 42*; TbPYK inhibitor: -14%; LmPK inhibitor: -12%; Shiga inhibitor: 100*; Giardia FBPA inh: -1%; RE007 growth inh: -12%

How did Cc1[nH]n2c(=O)c3c(nc2c1-c1ccccc1)CCCC3 do in these assays?
CHX counter: -3; TbPYK inhibitor: 3%; LmPK inhibitor: -4%; Shiga inhibitor: 26; Giardia FBPA inh: -1%; RE007 growth inh: 4%

How did CC1=C(C)CC(C(=O)NNC(=O)c2cccc(Cl)c2)C(C(=O)O)C1 (stereo unspecified) do in these assays?
CHX counter: 37*; TbPYK inhibitor: -16%; LmPK inhibitor: 2%; Shiga inhibitor: 50*; Giardia FBPA inh: 19%; RE007 growth inh: -4%

What do the screens show for `OC1(C(F)(F)F)CC(c2ccc3ccccc3c2)=NO1` (stereo unspecified)?
CHX counter: 38*; TbPYK inhibitor: 0%; LmPK inhibitor: 2%; Shiga inhibitor: 48*; Giardia FBPA inh: 4%; RE007 growth inh: -4%

What do the screens show for `O=C(COC(=O)c1cccc([N+](=O)[O-])c1)NNC(=O)c1cccs1`?
TbPYK inhibitor: 0%; RE007 growth inh: 1%

Results for O=C(c1cc2ccccc2oc1=O)N(Cc1ccc(F)cc1)C1CCS(=O)(=O)C1 (stereo unspecified) ?
CHX counter: 64*; TbPYK inhibitor: 1%; LmPK inhibitor: -21%; Shiga inhibitor: 130*; Giardia FBPA inh: -4%; RE007 growth inh: 3%

What do the screens show for `COc1ccc(-n2c(COc3cccc(C)c3)nnc2SCC(=O)NCc2ccco2)cc1`?
CHX counter: 30*; TbPYK inhibitor: 1%; LmPK inhibitor: 2%; Shiga inhibitor: 35*; Giardia FBPA inh: 26%; RE007 growth inh: 8%

How did CN(C(=S)NC(=O)c1ccc(Br)o1)c1ccccc1 do in these assays?
CHX counter: 11; TbPYK inhibitor: -9%; LmPK inhibitor: -1%; Shiga inhibitor: 30*; Giardia FBPA inh: -23%; RE007 growth inh: -4%

Results for COCCn1c(SCC(=O)NCC2CCCO2)nc2c(c1=O)SCC2 (stereo unspecified) ?
CHX counter: -2; TbPYK inhibitor: 1%; LmPK inhibitor: 2%; Shiga inhibitor: -2; Giardia FBPA inh: -7%; RE007 growth inh: -26%

What do the screens show for `O=C(Nc1ccccc1Cl)C(Cl)C(=O)c1ccccc1` (stereo unspecified)?
CHX counter: 48*; TbPYK inhibitor: -18%; LmPK inhibitor: -6%; Shiga inhibitor: 102*; Giardia FBPA inh: -9%; RE007 growth inh: 2%
